Assay results: PubChem BioAssay (NCATS)
Where “and” joins values, the source holds several entries; their conditions need not be identical. Equal values may be shown once. Results filed as inconclusive are left out. Calls of active or inactive are those of the source. Unless noted, calls come from the whole dose curve.

Experiments:
[1] = Cell Viability - NIH 3T3 (AID 541; active = well fitted curve in the direction sought with a large enough effect; an effect the other way counts as inactive or inconclusive;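 note: cells exposed to compound for 40 hours; plate controls were DMSO alone for no effect and tamoxifen positive control for full effect; nearly all actives have a fitted effect of over 25% in size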); conditions: NIH 3T3 cell viability, qHTS; activity change, negative = cytotoxicity: at 92.2 µM (top of the series)
In short: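 Intracellular ATP (CellTiter-Glo luminescence, 20 min at room temperature) measured after 40 hr compound exposure at 37 °C of 1000 NIH 3T3 mouse fibroblasts/well in complete medium; AC50 derived by Hill-equation modelling of qHTS concentration-response curves.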

[2] = Cell Viability - SH-SY5Y (AID 544; active = well fitted curve in the direction sought with a large enough effect; an effect the other way counts as inactive or inconclusive;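 note: cells exposed to compound for 40 hours; nearly all actives have a fitted effect of over 55% in size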); conditions: SH-SY5Y neuroblastoma cell viability; viability change, negative = cytotoxic: at 92.2 µM (top of the series)
In short: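 Cytotoxicity measured via ATP-dependent luciferase luminescence (CellTiter-Glo) following 40 h, 37 °C exposure of 1500 SH-SY5Y cells per well. Concentration-response data were fitted with the standard Hill equation to give AC50.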

[3] = Cellular Toxicity (caspase-3) Jurkat (AID 655; active = well fitted curve in the direction sought with a large enough effect; an effect the other way counts as inactive or inconclusive;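 note: cells exposed to compound for 16 h at 37 °C before reading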; note: potency is the fitted concentration of half-maximal effect); conditions: Jurkat caspase-3 activation, luminescence; caspase-3 activation: at 92.2 µM (top of the series), DMSO = 0%, tamoxifen = 100%
In short: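 5000 Jurkat cells/well; compound 16 hr, 37 °C; Caspase-Glo 3/7 added, 20 min RT; luminescence read. Norm: DMSO = 0%, tamoxifen 100 uM = 100%. AC50, Hill model.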

[4] = molecular target: Estrogen receptor (Homo sapiens) (UniProt P03372); assay: qHTS assay for small molecule antagonists of estrogen receptor alpha signaling (AID 588513; active = well fitted curve in the direction sought with a large enough effect in the signal ratio, with a control signal flat, not every such curve was filed as active; the % refers to the signal ratio; note: % is set by controls: 0 for no effect and ±100 for the full control effect)
In short: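 Fluorescence from CCF4 substrate after 2 h at room temperature gave reporter activity; cells had been exposed to compound and 0.5nM 17-beta-estradiol for 18 h at 37 C. Hill-equation fitting yielded IC50 and maximal response.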

[5] = molecular target: Bile acid receptor (Homo sapiens) (UniProt Q96RI1); assay: qHTS assay for small molecule antagonists of farnesoid X receptor signaling (AID 588526); note: % is set by controls: 0 for no effect and ±100 for the full control effect
In short: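 Concentration-response titrations were fitted to the Hill equation for half-maximal inhibition and maximal response, with data normalised to 50 uM chenodeoxycholic acid and DMSO control wells. Cells: FXR-UAS-bla HEK293T, dialyzed FBS.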

[6] = molecular target: Peroxisome proliferator-activated receptor delta (Homo sapiens) (UniProt Q03181); assay: qHTS assay for small molecule agonists of peroxisome proliferator-activated receptor delta signaling (AID 588534);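 note: 0% = DMSO basal wells and 100% = positive control agonist at 10 µM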
In short: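 Agonist-mode beta-lactamase reporter readout (CCF4 dye, 2 h at RT) after 18 h at 37 °C exposure to a titration; Hill-equation fitting gave EC50 and maximal response.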

[7] = qHTS assay for small molecule antagonists of peroxisome proliferator-activated receptor delta signaling (AID 588535; active = well fitted inhibition curve with a large enough effect in the signal ratio, with a control signal flat, not every such curve was filed as active; the % refers to the signal ratio;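 for max response: cells co-treated with a PPAR-delta agonist as stimulator during compound exposure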); conditions: HEK293T PPARd-UAS-bla, beta-lactamase FRET ratio, 18 h; 460 nm channel
In short: (§1)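 Inhibition of PPAR-delta response element-driven beta-lactamase expression is measured in HEK293T cells exposed to a compound titration series for 18 hrs at 37 C. Half-maximal inhibition comes from Hill equation fitting.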

[8] = molecular target: Peroxisome proliferator-activated receptor delta (Homo sapiens) (UniProt Q03181); assay: as above
In short: as §1

[9] = molecular target: Retinoic acid receptor RXR-alpha (Homo sapiens) (UniProt P19793); assay: qHTS assay for small molecule agonists of retinoid X receptor alpha signaling (AID 588544);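 note: 0% = DMSO basal wells and 100% = reference agonist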
[10] = qHTS assay for small molecule agonists of the antioxidant response element (ARE) signaling pathway (AID 651741; active = well fitted activation curve with a large enough effect in the signal ratio; the % refers to the signal ratio; note: potency is the fitted concentration of half-maximal effect; for activation: % of control where 0% means no effect)
In short: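 Reporter: beta-lactamase under ARE, stably in HepG2. Exposure: 16 h, 37 C, compounds delivered in DMSO by pin tool after 5 h cell preincubation. Readout: FRET substrate fluorescence after 2 h at RT.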

[11] = qHTS assay for small molecule activators of the p53 signaling pathway (AID 651743; active = well fitted activation curve with a large enough effect in the signal ratio, not every such curve was filed as active; the % refers to the signal ratio; note: potency is the fitted concentration of half-maximal effect; for activation: % of control where 0% means no effect); conditions: HCT-116 p53RE-bla, beta-lactamase FRET ratio, 16 h; activation: stronger effect = higher value
In short: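 Agonist-mode quantitative HTS in HCT-116 cells carrying a p53-response-element beta-lactamase reporter; 16 h compound treatment at 37 C, then FRET substrate loading for 2 h at room temperature and fluorescence read.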

[12] = qHTS assay for small molecule activators of the nuclear factor-kappa B (NF-kB) signaling pathway (AID 651749; active = well fitted activation curve with a large enough effect in the signal ratio; the % refers to the signal ratio; note: % of control where 0% means no effect); conditions: NF-kB-bla ME-180 cells, beta-lactamase FRET ratio, 16 h; stronger effect = higher value
In short: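 Human ME-180 cervical cells with an NF-kB-bla construct; compounds added via 23 nL pin transfer, DMSO as vehicle; incubation 16 hr. Reporter activity measured by FRET disruption.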

[13] = qHTS assay for small molecule disruptors of the mitochondrial membrane potential - 1 hr assay (AID 651754); note: % is set by controls: 0 for no effect and ±100 for the full control effect; nearly all actives have a fitted effect of over 35% in size
In short: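 Mitochondrial potential in living HepG2 cells after 1 hr compound treatment at 37C was read with Mito-MPS dye added for a further 30 min. Red aggregate and green monomer fluorescence were measured; loss of potential leaves dye as cytoplasmic monomers.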

[14] = qHTS assay for small molecule disruptors of the mitochondrial membrane potential - 5 hr assay (AID 651755); note: % is set by controls: 0 for no effect and ±100 for the full control effect; nearly all actives have a fitted effect of over 40% in size
In short: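 Seed HepG2 overnight, add compound, incubate 5 hr at 37C and 5% CO2, stain 30 min with Mito-MPS, then measure monomer (490/535 nm) and aggregate (540/590 nm) fluorescence.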

[15] = Cell Viability - LYMP2-005 (AID 967; active = well fitted curve in the direction sought with a large enough effect; an effect the other way counts as inactive or inconclusive;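 note: cells exposed to compound for 24 h at 37 °C; plate controls were DMSO only for no effect and 92 µM tetraoctylammonium bromide control for full effect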)
In short: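 Acute cytotoxicity is scored as a concentration-dependent drop in intracellular ATP in human lymphoblastoid LYMP2-005 cells after 24 h compound treatment. ATP is quantified by luciferase luminescence, and AC50 is derived by Hill-equation modelling.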

[16] = molecular target: Glucocorticoid receptor (Homo sapiens) (UniProt P04150); assay: qHTS assay for small molecule agonists of glucocorticoid receptor signaling (AID 588532; active = well fitted curve in the direction sought with a large enough effect in the signal ratio, with a control signal flat; the % refers to the signal ratio;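 note: 100% = dexamethasone at 0.1 µM and 0% = DMSO only wells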); conditions: HeLa MMTV-bla, beta-lactamase ratio, agonist, 18 h; stronger effect = higher value; percent of dexamethasone control, DMSO zero
In short: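 Stimulation of a glucocorticoid response element-driven beta-lactamase gene was measured in HeLa cells. Responses were scaled between DMSO basal and 0.1 uM dexamethasone, then fitted for half-maximal stimulation.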

[17] = molecular target: Glucocorticoid receptor (Homo sapiens) (UniProt P04150); assay: qHTS assay for small molecule antagonists of glucocorticoid receptor signaling (AID 588533; active = well fitted inhibition curve with a large enough effect in the signal ratio, with a control signal flat, not every such curve was filed as active; the % refers to the signal ratio;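 note: cells stimulated with 2 nM dexamethasone as agonist; % is set by controls: 0 for no effect and ±100 for the full control effect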)
In short: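 Antagonist-mode qHTS: compound titrations added to GRE-bla HeLa cells, then dexamethasone 2 nM final; 18 h, 37 C. CCF4 FRET fluorescence normalized to dexamethasone and DMSO; IC50 from Hill fit.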

[18] = molecular target: Peroxisome proliferator-activated receptor gamma (Homo sapiens) (UniProt P37231); assay: qHTS assay for small molecule antagonists of peroxisome proliferator-activated receptor gamma signaling (AID 588537; active = well fitted inhibition curve with a large enough effect in the signal ratio, with a control signal flat, not every such curve was filed as active; the % refers to the signal ratio;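 note: reporter cells co-stimulated with 50 nM rosiglitazone agonist during compound treatment; % of control where 0% means no effect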)
In short: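 Compounds are tested as concentration series for inhibition of rosiglitazone-driven (50 nM) reporter expression in GeneBLAzer PPAR-gamma-UAS-bla HEK293 cells. After 16 h at 37 C, CCF4 substrate is added for 2 h at room temperature and blue/green fluorescence is measured.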

[19] = molecular target: Estrogen receptor (Homo sapiens) (UniProt P03372); assay: qHTS assay for small molecule agonists of estrogen receptor alpha signaling (AID 588514);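 note: 0% = vehicle only and 100% = reference agonist; nearly all actives have a fitted effect of over 70% in size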
In short: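 EC50 and efficacy came from Hill fits of beta-lactamase reporter signal (CCF4 dye, 2 h at room temperature) scaled between DMSO and 20 nM 17-beta-estradiol. Agonist mode: HEK293 ER-alpha-UAS-bla cells in charcoal/dextran-stripped serum medium, 18 h compound exposure at 37 C.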

[20] = Cell Viability - BJ (AID 421); conditions: BJ fibroblast viability, qHTS;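 note: potency is the fitted concentration of half-maximal effect; cells exposed to compound for 40 hours at 37 °C before readout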
In short: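 Cytotoxicity in human BJ foreskin fibroblasts is scored as loss of cellular ATP after a 40-hour exposure, measured by luciferase luminescence. Controls are DMSO and 100 uM tamoxifen.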

Bile acid receptor (Homo sapiens), sequence (Q96RI1 whole entry, looked up): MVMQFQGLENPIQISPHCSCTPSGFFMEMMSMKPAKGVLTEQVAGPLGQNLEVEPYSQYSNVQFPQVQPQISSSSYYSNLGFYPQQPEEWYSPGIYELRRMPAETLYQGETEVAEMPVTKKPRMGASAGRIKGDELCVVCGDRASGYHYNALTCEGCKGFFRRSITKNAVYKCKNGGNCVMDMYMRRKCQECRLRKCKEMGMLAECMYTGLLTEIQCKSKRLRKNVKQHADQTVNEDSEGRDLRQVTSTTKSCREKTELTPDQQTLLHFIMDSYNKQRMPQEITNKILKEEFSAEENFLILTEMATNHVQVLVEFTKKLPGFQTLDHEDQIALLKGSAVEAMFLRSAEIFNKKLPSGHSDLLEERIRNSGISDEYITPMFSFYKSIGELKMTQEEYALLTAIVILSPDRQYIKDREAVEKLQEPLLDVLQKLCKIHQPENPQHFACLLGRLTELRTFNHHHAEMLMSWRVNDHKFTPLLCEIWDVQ
Glucocorticoid receptor (Homo sapiens), sequence (P04150 whole entry, looked up): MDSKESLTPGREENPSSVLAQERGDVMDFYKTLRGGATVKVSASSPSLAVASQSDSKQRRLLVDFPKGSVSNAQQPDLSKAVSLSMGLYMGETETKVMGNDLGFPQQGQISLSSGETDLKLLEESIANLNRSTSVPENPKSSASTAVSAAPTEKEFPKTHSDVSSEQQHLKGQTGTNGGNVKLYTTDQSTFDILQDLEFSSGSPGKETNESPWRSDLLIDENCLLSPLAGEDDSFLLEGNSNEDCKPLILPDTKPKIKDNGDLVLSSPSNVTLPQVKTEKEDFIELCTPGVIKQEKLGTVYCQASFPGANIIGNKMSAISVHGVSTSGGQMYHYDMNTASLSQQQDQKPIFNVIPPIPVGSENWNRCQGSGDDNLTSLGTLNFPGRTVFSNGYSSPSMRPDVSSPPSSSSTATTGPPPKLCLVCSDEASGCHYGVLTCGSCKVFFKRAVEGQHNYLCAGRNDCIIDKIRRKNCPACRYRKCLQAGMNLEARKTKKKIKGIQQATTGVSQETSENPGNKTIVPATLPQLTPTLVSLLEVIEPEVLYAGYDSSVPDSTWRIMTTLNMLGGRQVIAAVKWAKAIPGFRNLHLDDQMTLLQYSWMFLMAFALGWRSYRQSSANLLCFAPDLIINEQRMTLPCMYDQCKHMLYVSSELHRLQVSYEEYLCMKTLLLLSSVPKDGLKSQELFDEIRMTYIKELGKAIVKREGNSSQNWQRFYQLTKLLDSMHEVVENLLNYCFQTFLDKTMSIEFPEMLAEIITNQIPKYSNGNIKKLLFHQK
Retinoic acid receptor RXR-alpha (Homo sapiens), sequence (P19793 whole entry, looked up): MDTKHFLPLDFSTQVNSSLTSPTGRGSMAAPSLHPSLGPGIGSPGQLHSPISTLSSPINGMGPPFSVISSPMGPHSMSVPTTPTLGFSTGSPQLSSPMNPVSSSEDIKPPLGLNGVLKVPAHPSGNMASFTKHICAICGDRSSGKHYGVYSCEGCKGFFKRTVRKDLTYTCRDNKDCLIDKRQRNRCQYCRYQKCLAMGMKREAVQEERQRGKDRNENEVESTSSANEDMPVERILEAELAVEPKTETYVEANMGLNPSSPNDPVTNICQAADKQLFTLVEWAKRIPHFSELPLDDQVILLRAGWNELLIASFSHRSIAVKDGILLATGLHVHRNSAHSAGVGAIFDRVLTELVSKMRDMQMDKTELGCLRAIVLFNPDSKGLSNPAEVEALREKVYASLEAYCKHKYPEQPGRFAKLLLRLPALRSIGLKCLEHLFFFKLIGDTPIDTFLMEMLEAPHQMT
Peroxisome proliferator-activated receptor gamma (Homo sapiens), sequence (P37231 whole entry, looked up): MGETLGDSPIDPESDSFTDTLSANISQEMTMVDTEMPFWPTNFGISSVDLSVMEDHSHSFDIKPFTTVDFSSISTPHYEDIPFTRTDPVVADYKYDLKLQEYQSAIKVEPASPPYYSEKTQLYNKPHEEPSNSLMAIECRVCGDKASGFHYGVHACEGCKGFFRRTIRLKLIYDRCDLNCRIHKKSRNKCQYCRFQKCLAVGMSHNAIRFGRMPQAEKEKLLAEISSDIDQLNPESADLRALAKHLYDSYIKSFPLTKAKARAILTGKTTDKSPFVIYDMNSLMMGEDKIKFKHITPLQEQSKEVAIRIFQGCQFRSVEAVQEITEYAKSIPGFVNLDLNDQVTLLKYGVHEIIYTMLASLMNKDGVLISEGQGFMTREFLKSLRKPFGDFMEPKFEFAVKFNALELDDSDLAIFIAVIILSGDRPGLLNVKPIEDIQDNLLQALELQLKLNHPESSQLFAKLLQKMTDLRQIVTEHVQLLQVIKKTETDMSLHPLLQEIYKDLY
Estrogen receptor (Homo sapiens), sequence (P03372 whole entry, looked up): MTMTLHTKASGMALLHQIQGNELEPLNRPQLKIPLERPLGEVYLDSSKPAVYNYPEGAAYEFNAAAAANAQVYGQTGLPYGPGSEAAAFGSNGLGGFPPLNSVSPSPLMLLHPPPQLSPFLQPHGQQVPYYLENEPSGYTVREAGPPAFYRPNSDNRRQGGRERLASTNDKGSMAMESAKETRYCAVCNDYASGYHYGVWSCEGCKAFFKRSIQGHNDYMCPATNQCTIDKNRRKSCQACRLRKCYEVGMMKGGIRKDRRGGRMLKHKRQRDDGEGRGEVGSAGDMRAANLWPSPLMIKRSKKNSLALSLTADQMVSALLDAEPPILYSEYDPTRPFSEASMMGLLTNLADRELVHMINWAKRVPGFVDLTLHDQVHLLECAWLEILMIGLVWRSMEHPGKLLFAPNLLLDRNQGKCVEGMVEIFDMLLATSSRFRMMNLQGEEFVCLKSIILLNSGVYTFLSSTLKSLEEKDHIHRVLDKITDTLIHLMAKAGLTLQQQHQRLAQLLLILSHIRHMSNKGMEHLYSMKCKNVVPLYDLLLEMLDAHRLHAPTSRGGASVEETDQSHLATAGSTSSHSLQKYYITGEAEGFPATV
Peroxisome proliferator-activated receptor delta (Homo sapiens), sequence (Q03181 whole entry, looked up): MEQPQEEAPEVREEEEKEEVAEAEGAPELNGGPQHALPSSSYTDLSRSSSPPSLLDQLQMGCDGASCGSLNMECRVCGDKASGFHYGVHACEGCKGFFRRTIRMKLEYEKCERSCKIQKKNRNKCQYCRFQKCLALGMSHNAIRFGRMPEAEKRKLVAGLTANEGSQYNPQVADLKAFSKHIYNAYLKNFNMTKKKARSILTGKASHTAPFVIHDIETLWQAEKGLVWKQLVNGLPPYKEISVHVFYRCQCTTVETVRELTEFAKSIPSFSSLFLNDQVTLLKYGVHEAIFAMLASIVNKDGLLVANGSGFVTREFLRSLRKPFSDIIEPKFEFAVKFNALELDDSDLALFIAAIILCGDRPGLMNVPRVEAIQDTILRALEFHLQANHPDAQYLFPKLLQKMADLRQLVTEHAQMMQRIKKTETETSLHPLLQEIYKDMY

Nc1cccc(Cl)c1
30.4%: max response [7]
inactive: Potency [1] | Potency [2] | caspase-3 activation [3] 11.8% | Potency [4] | outcome [5] | outcome [6] | outcome [8] | outcome [9] | Potency [10] | activation [11] -1.95% | activation [12] -1.07% | Potency [13] | Potency [14]

CCN(CC)CCO
24%: max response [7]
inactive: Potency [1] | Potency [2] | caspase-3 activation [3] 2.76% | Potency [15] | activation [16] 6.4% | outcome [17] | outcome [6] | Potency [18] | outcome [9] | Potency [10] | activation [11] 0.771% | activation [12] -0.22% | Potency [13] | Potency [14]

Nc1cccc2ccccc12
active: Potency [3] 25.1 µM
inactive: Potency [1] | Potency [15] | Potency [4] | Potency [19] | outcome [6] | activation [11] -3.1% | Potency [13] | Potency [14]

C=CC(=O)OC
inactive: Potency [1] | Potency [2] | caspase-3 activation [3] 0.227% | Potency [15] | outcome [5] | Potency [18] | outcome [9] | Potency [10] | activation [11] -0.53% | activation [12] -0.11% | Potency [13]

Clc1ccc(C(c2ccccc2Cl)C(Cl)(Cl)Cl)cc1 (stereo not drawn)
inactive: Potency [20] > 92 µM | activation [16] 1.13% | outcome [17] | outcome [6] | Potency [18] | activation [11] 0.576% and 10.5% | activation [12] 3.52% and 5.2%
active: Potency [10] 75 µM and 61.1 µM

Clc1ccc(C(Cl)(Cl)Cl)cc1Cl
inactive: Potency [1] | Potency [2] | caspase-3 activation [3] 0.663% | Potency [15] | Potency [4] | Potency [19] | outcome [17] | outcome [6] | Potency [18] | activation [11] 0.791% | activation [12] -1.35% | Potency [13] | Potency [14]

BrCC(Br)(Br)Br
inactive: Potency [20] > 92 µM | Potency [4] | Potency [19] | outcome [9] | activation [11] -0.838% | activation [12] 0.84% | Potency [14]
active: Potency [10] 29.8 µM

Oc1cc(Cl)c(Cl)c(Cl)c1Cl
active: caspase-3 activation [3] 80.5% | Potency [10] 11.9 µM | Potency [11] 39.8 µM
inactive: Potency [15] | activation [16] 5.92%

O=C(O)CBr
-19.5%: max response [7]
inactive: Potency [1] | caspase-3 activation [3] 2.79% | Potency [15] | outcome [6] | Potency [18] | outcome [9] | activation [11] -0.316% | activation [12] -0.961% | Potency [14]

O=C(O)C(Br)Br
inactive: Potency [20] > 92 µM | Potency [1] | caspase-3 activation [3] 6.46% | Potency [4] | outcome [5] | Potency [18] | activation [11] 6.12% | activation [12] -1.25% | Potency [13]
active: Potency [10] 2.98 µM
